Activity calls are given as the source filed them.
How the values were obtained:
Albumin (Bos taurus) = Albumin (Bos taurus) (UniProt P02769); test: bovine serum albumin binders on microarray, profiling panel, artefact control for SMM control protein annotation, biochemical, small-molecule microarray, Alexa647 label, 635/667 nm fluorescence (AID 1118); conditions: BSA-A647 binding, fluorescence 635 nm, higher = more signal;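 note: score merges 667 nm emission intensity and signal-to-noise per printed compound spot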
[1] = small-molecule microarray binders of probe aXIP, primary screen, biochemical, NeuroSMM set, 635/667 nm fluorescence (AID 1119); conditions: higher = more signal, called active from +8 up or from −8 down;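 note: probe is the protein aXip251-270 applied at 1 µg/mL to compound-printed slides; binding of probe to printed compounds measured as 667 nm fluorescence plus signal to noise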
[2] = small-molecule binders of probe aNOTCH3, primary screen, biochemical, small-molecule microarray, 635/667 nm fluorescence (AID 1120); conditions: higher = more signal;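 note: probe is a biotin-tagged antibody raised against NOTCH3 rather than NOTCH3 protein; score merges spot fluorescence near 667 nm with spot signal to noise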
[3] = small-molecule binders of probe aNOTCH2, primary screen, biochemical, small-molecule microarray, 635/667 nm fluorescence (AID 1121); conditions: higher = more signal;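 note: score merges feature fluorescence read at 667 nm with its signal to noise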
[4] = target: Carbonic anhydrase 2 (Homo sapiens) (UniProt P00918); test: CAII small-molecule binders, profiling panel, biochemical, small-molecule microarray, Alexa647-labelled CAII (AID 1122); conditions: CAII-A647 binding fluorescence, higher = more signal
[5] = COS7 lysate on small-molecule microarray, probe aHis, 635 nm (AID 1123); conditions: COS7 cell lysate, fluorescence, higher = more signal;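 note: z-score combines 667nm fluorescence intensity with signal-to-noise per printed compound spot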
[6] = compound binding in COS7 lysate, probe aLAP1, primary screen, cell lysate, small-molecule microarray (AID 1124); conditions: probe aLAP1, fluorescence, higher = more signal;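 note: lysate comes from COS7 cells expressing LAP1 and is applied at 0.3 µg/mL; score merges spot fluorescence near 667 nm with signal-to-noise over triplicate slides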
Sam68 (KHDRBS1) = test: Sam68 small-molecule binders, primary screen, biochemical, small-molecule microarray, 635 nm fluorescence (AID 1125); conditions: small-molecule microarray binding, higher = more signal;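 note: score merges 667 nm channel intensity with signal to noise over triplicate slides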
[7] = tested on: Chordin-like protein 2 (CHRDL2); test: CHRDL2 small-molecule binders, primary screen, biochemical, small-molecule microarray, 635 nm fluorescence (AID 1126); conditions: small-molecule microarray binding, fluorescence 635 nm; higher = more signal;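 note: printed compound slides probed with Chrdl2 protein at 4 µg/mL for 1 h at 4 C; score merges 667 nm emission intensity with signal to noise over three replicate slides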
[8] = target: Concanavalin-A (Canavalia ensiformis) (UniProt P02866); test: ConA small-molecule binders, primary screen, artefact control for SMM control protein annotation, biochemical, small-molecule microarray, Alexa647 label, 635 nm (AID 1127); conditions: ConA-A647 binding fluorescence, higher = more signal;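 note: z combines 667 nm emission intensity with signal-to-noise across three replicate slides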
Sequence of Concanavalin-A (Canavalia ensiformis) (P02866 whole entry, looked up): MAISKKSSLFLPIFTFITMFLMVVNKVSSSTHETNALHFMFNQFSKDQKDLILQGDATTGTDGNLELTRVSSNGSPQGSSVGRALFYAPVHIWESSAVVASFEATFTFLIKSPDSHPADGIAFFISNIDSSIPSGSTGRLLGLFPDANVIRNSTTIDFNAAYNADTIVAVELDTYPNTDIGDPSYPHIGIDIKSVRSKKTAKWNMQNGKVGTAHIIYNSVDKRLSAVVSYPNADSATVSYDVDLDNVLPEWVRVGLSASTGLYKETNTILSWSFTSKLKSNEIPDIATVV

Sequence of Albumin (Bos taurus) (P02769 whole entry, looked up): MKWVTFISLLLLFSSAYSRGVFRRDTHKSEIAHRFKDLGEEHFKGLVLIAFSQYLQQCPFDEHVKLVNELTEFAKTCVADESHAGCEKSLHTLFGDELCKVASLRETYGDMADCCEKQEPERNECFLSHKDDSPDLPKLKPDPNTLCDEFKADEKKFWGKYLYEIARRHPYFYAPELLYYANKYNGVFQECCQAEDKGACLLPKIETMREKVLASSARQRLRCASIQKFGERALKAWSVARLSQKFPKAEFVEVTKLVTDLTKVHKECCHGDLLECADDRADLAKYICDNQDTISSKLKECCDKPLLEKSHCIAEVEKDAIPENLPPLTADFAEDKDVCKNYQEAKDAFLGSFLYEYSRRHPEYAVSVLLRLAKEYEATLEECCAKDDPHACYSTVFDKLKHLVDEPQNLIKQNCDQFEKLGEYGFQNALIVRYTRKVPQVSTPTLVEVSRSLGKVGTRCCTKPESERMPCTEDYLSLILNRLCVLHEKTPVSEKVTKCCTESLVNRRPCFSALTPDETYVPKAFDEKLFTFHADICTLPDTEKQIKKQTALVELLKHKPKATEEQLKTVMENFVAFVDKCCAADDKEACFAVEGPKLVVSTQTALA

Structure (SMILES) | composite z-score (Albumin (Bos taurus)) | composite Z-score [1] | composite z-score [2] | composite z-score [3] | composite z-score [4] | composite z-score [5] | composite z-score [6] | composite z-score (Sam68 (KHDRBS1)) | composite z-score [7] | composite z-score [8]
COCCOC(=O)N1C(=O)[C@@]2(c3ccccc31)[C@H](C(=O)N1CCCCCCC1)[C@H]1C(=O)O[C@H](c3ccccc3)[C@H](c3ccccc3)N1[C@@H]2c1ccc(OCCO)cc1 | 0.445 | 10.1 (active) | 2.33 | 1.21 | 1.09 | 5.19 | 1.31 | 1.32 | 1.68 | 1.28
COC(=O)[C@@]1(Cc2ccc(OC)cc2)[C@H]2c3cc(C(=O)N4CCCC4)n(CCc4ccc(O)c(O)c4)c3C[C@H]2CN1C(=O)c1ccccc1 | 0.881 | -0.2 (inactive) | 0.144 | 0.336 | 0.79 | 3.42 | 0.932 | -0.0777 | -0.237 | 0.0245
CC#CC(=O)Oc1ccc(Br)cc1C=CC(=O)OCC | -0.107 | 1.39 (inactive) | 0.144 | -0.0529 | 0.18 | 0.942 | 0.158 | 0.582 | 0.103 | 0.269
COCCOC(=O)N1C(=O)[C@@]2(c3cc(C#CCCO)ccc31)[C@H](c1ccc(O)cc1)N1[C@H](c3ccccc3)[C@H](c3ccccc3)OC(=O)[C@H]1[C@@H]2C(=O)N1CCN(c2ncccn2)CC1 | 0.435 | 0.982 (inactive) | 1.28 | 0.51 | 0.183 | 2.92 | 0.782 | 1.29 | 0.677 | 1.16
C=C(CCCC)/C(=C/C[C@H](OC(C)=O)c1ccccc1OCCO)c1cnc2ccccc2c1 | 0.553 | 0.282 (inactive) | -0.12 | -0.173 | 0.5 | 0.376 | 0.0282 | 0.8 | 0.77 | 0.706
C=CC[C@@]1(C(=O)N2CCCCC2)N=C(c2ccc(OCCCO)cc2)O[C@@H]1c1ccccc1N=[N+]=[N-] | 0.82 | -0.797 (inactive) | 0.185 | 0.0497 | 0.443 | 2.41 | -0.0724 | 1.29 | -0.294 | 1.04
C=CC[C@]1(C(N)=O)N=C(c2ccc(OCCCO)cc2)O[C@H]1c1ccccc1 | 0.34 | 0.15 (inactive) | -0.0284 | 0.102 | 0.779 | 0.916 | -0.137 | -0.188 | 0.204 | 0.721
CN(C)CCCCCCNC(=O)[C@@H]1C[C@@H]2C(=O)N3CCC[C@H]3C(=O)N2[C@@H]1c1ccc(O)cc1 | -0.645 | 2.74 (inactive) | 0.488 | 0.119 | 0.738 | 2.77 | 1.47 | 1.31 | 1.43 | 1.16
C=C(/C(=C/C[C@H](OC(C)=O)c1ccc(OCCO)cc1)c1cc(C(=O)OC)ccc1OC)C(C)C | 0.322 | 0.218 (inactive) | 0.0562 | -0.0666 | 0.767 | 1.73 | -0.144 | 1.31 | 0.305 | 0.883
O=C1C[C@@](C(=O)NCc2ccccc2)(c2ccc([N+](=O)[O-])cc2)[C@@H](c2ccc(CO)cc2)N1CC12CC3CC(CC(C3)C1)C2 | -0.0057 | -0.36 (inactive) | -0.128 | -0.14 | 0.479 | 1.37 | 2.12 | 1.31 | 0.119 | 0.89
NCCCCCNC(=O)[C@H]1C[C@H]2C(=O)N[C@@H](Cc3ccccc3)C(=O)N2[C@H]1c1cccc(OCCO)c1 | 0.862 | 1.11 (inactive) | 0.144 | 0.0409 | 0.438 | 0.24 | 1.07 | 0.474 | 0.723 | 0.883
Cc1ccc(S(=O)(=O)N2C[C@@H](C(=O)O)[C@H](Sc3ccccc3)C[C@H]2c2ccccc2)cc1 | 0.855 | -0.202 (inactive) | 0.418 | 0.0456 | 0.732 | 1.99 | 0.89 | 1.29 | -0.75 | 1.13
CCCCCCc1nc(-c2ccc(-c3ccc(Cl)c(Cl)c3)o2)c(C)c2c1[Si](C(C)C)(C(C)C)OC2 | 0.13 | 0.0001 (inactive) | -0.1 | -0.166 | 0.0293 | 0.645 | -0.173 | 0.1 | -1.06 | 0.999
CC(C)Cc1ccc(CN2CC[C@@H](N)C2)cc1 | -0.275 | -0.536 (inactive) | -0.152 | -0.205 | -0.501 | -0.304 | -0.485 | -1.62 | -0.629 | -0.732
NCCCCCNC(=O)[C@H]1C[C@H]2C(=O)N3CCC[C@H]3C(=O)N2[C@H]1c1ccc(O)cc1 | 0.851 | 1.56 (inactive) | 0.489 | -0.0024 | 0.445 | 0.676 | 0.0612 | 1.33 | 0.464 | 1.17
COC(=O)c1c(CC[C@@H](CO)NC(=O)NCCc2c[nH]c3ccccc23)oc(C(=O)Cc2ccccc2)c1C(=O)OC | 0.0018 | -0.326 (inactive) | 0.0842 | -0.14 | 0.112 | 0.452 | -0.161 | 0.583 | 0.149 | 0.467
CC(C)(C)OC(=O)CC[C@]1(C(=O)NCCN2CCOCC2)COC(c2ccc(OCCCO)cc2)=N1 | 0.735 | 0.347 (inactive) | 0.199 | -0.0995 | 0.719 | 2.48 | 0.737 | 1.28 | -0.634 | 0.919
CC(=CC1CCCCC1)[C@@H](NC(=O)c1cccnc1)c1ccc(-c2ccccc2)cc1 | 0.513 | -0.8 (inactive) | -0.118 | -0.0665 | 0.0804 | 1.24 | -0.264 | -0.649 | -0.531 | 0.132

Structure (SMILES) | composite z-score (Albumin (Bos taurus)) | composite Z-score [1] | composite z-score [2] | composite z-score [3] | composite z-score [4] | composite z-score [5] | composite z-score [6] | composite z-score (Sam68 (KHDRBS1)) | composite z-score [7] | composite z-score [8]
CCCCN1CC=CC23O[C@@H]4C=CCOC(=O)[C@@H]4[C@H]2C(=O)N(CCCCCCO)[C@@H]3C1=O (stereo not given in full) | -0.469 | 0.998 (inactive) | -0.182 | -0.187 | 0.95 | -0.275 | 0.456 | -0.821 | -1.83 | -1.24
C=CCC(OC(C)=O)[C@@H]1[C@@H](N(Cc2ccc(-c3ccccc3)cc2)C(=O)Cc2ccc(F)cc2)c2cc(OCCCO)ccc2N1C(=O)c1ccc2ccccc2c1 (stereo not given in full) | -0.153 | -0.301 (inactive) | 0.119 | 0.0251 | 0.0176 | 0.361 | 0.225 | 0.112 | -0.132 | -1.04
CCCCC(=C=CC[C@@H](O)c1ccc(CO)o1)CCO | -0.276 | -0.35 (inactive) | 0.0261 | -0.044 | 0.595 | -0.0845 | 0.24 | 1.17 | 0.29 | 0.119
COC(=O)[C@@]1(CCC(=O)OC(C)(C)C)N=C(c2ccc(OCCCO)cc2)O[C@H]1c1ccccc1 | -0.735 | 0.21 (inactive) | -0.0716 | 0.0464 | 0.687 | 2.16 | 0.637 | -0.297 | 0.0741 | 0.57
COCC(=C=CC[C@@H](O)c1ccc(OCCO)cc1)C[C@@H](O)c1ccccn1 | 0.762 | -0.628 (inactive) | -0.0947 | -0.157 | 0.532 | 0.528 | -0.517 | 0.472 | 0.141 | 0.403
COC(=O)[C@@]1(Cc2ccccc2)[C@H]2c3cc(C(=O)N(C)C)n(CCc4c[nH]c5ccc(O)cc45)c3C[C@H]2CN1C(=O)c1ccccc1 | 1.01 | 0.492 (inactive) | 0.238 | 0.153 | 0.858 | 2.15 | 1.29 | 0.878 | -0.676 | 0.0221
O=C(NC1CC1)[C@@H]1c2ccccc2C(=O)N(Cc2cc(F)cc(C(F)(F)F)c2)[C@H]1c1ccc(CO)cc1 | 0.416 | -0.0461 (inactive) | -0.182 | -0.112 | 0.237 | 0.668 | 0.747 | 0.521 | -0.791 | 0.0427
CN1C(=O)C2C=CC(C(O)C=Cc3ccc([N+](=O)[O-])cc3)N(Nc3ccccc3)C2C1=O (stereo not given) | 0.988 | 0.268 (inactive) | 0.255 | -0.0894 | 0.624 | 1.21 | 0.19 | 1.3 | 0.674 | 0.988
COC(=O)[C@]1(CCC(=O)OC(C)(C)C)N=C(c2ccc(OCCCO)cc2)O[C@@H]1c1ccccc1 | 0.0503 | 1.55 (inactive) | 0.0834 | 0.153 | 0.687 | 1.83 | 0.569 | -0.116 | -0.483 | 0.259
CC(c1ccccc1)C(O)C1C=CC2C(=O)N(C)C(=O)C2N1NC(=O)OC(C)(C)C (stereo not given) | 0.974 | 0.741 (inactive) | 0.148 | -0.0159 | 0.695 | 2.53 | 0.857 | 1.3 | -0.338 | 1.12
C#CCN1[C@@H](Cc2ccc(O)cc2)C(=O)O[C@H](Cc2ccccc2)[C@@H]1/C=C/C1CC1 | -0.545 | 0.228 (inactive) | 0.14 | -0.14 | 0.117 | -0.225 | 0.472 | -0.329 | 0.498 | -0.457
[N-]=[N+]=Nc1ccccc1[C@H]1OC(c2ccc(OCCCO)cc2)=N[C@@]1(Cc1ccccc1)C(=O)N1CCOCC1 | 1.05 | 1.39 (inactive) | 0.223 | 0.132 | 0.523 | 2.89 | 1.09 | 1.29 | 0.311 | 1.14
CCOC(=O)[C@H]1C/C=C/C[C@H](C(=O)OCC)C(=O)O[C@H]2[C@@H](OC)O[C@H](CO)[C@@H](OC(=O)c3ccc(Br)cc3)[C@@H]2OC1=O | 0.184 | 0.38 (inactive) | 0.037 | -0.0956 | 0.397 | 0.306 | 0.435 | -0.0942 | 0.406 | 0.205
CC(C)(C)OC(=O)CC[C@]1(C(N)=O)N=C(c2ccc(OCCCO)cc2)O[C@H]1c1ccccc1 | 0.963 | 0.0933 (inactive) | 0.405 | 0.133 | 0.848 | 3.21 | 0.834 | 1.25 | -1.34 | 0.32
Cc1ccc(/C=C/C=O)cc1 | 0.931 | 0.421 (inactive) | -0.217 | -0.117 | -0.287 | 0.206 | 0.127 | -0.912 | 0.24 | -0.156
C#CCN1[C@H](/C=C/C2CC2)[C@H](Cc2ccccc2)OC(=O)[C@@H]1Cc1ccccc1 | -0.159 | -0.95 (inactive) | -0.124 | -0.0759 | 0.2 | 0.24 | 0.092 | 0.257 | 0.509 | 0.0816
COC(=O)c1c(CC[C@@H](CO)NC(=O)N[C@H](Cc2ccccc2)Cn2cc(-c3ccccn3)nn2)oc(C(C)=O)c1C(=O)OC | 0.687 | 0.794 (inactive) | -0.154 | -0.118 | 0.71 | 0.798 | 1.26 | 0.954 | -0.418 | 1.09
